# Source: PubChem (National Center for Advancing Translational Sciences (NCATS))
# In the library only some 14% were active in any assay of this set; here they are far more common.
# MARV entry inh = Marburg virus entry inhibition; Marburg virus pseudotyped entry inhibition, cell reporter; Potency, µM (highest dose often 37.8 µM), without a hit: at the top dose activity change, negative = inhibition, actives largely listed as inhibitors; hit rate 1.8% among 300,000; calls by dose curve; tested in HEK293 cells; also: potency is read from the fitted curve at half-maximal effect
# Pf growth 96h = P. falciparum growth inhibition at 96 hours. Potency, µM (titrated, usually from 28.7 µM), without a hit: at the top dose activity change, negative = inhibition, usual class: inhibitors. P. falciparum luciferase reporter growth, 96 h. AID 504834. hit rate 6.9% among 320,000; also: potency is read from the fitted curve at half-maximal effect
#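 Parasite growth measured via integrated firefly luciferase reporter in P. falciparum. Infected erythrocytes at 2% hematocrit, 0.05% parasitemia final were treated 96 hours at 37 C under 5% CO2, and luminescence was read.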
# Pf growth 48h = P. falciparum growth inhibition at 48 hours (one generation) | P. falciparum luciferase growth in erythrocytes, 48 h | Potency, µM (titrated, usually from 28.7 µM), for inactives: top-dose activity change, negative = inhibition, most hits filed as inhibitors | hit rate 5.9% among 310,000; also: potency is read from the fitted curve at half-maximal effect
#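 Luciferase-expressing parasites in RBCs, 2% Hct / 0.1% parasitemia final; RPMI 1640 + 0.5% Albumax; 37 C, 5% CO2, one generation; luminescence read-out, lower signal = inhibition.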
# HCV inhibitor = inhibitors of hepatitis C virus infection | Huh7.5.1 HCVcc-Cre infection, luciferase reporter, 44 h | Potency, µM (top dose mostly 41.8 µM), inactives show at the top dose activity change, negative = inhibition, actives largely listed as inhibitors | hit rate 3.4% among 340,000 | AID 651820; also: potency is read from the fitted curve at half-maximal effect
#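 After 44 h co-culture of compound, cells and HCVcc-Cre (~0.5 moi), substrate is added for 15 min at room temperature and luciferase measured over 15 sec. Cells were seeded at 1,000/well and pre-cultured 4 h.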
# HCMV inh = human cytomegalovirus inhibition; HFF cells, HCMV-luciferase reporter, 72 h; hits give low values; activity change, negative = inhibition, % at 57.5 µM; hit rate 4.5% among 410,000; in the data active = activity change below about -60%; inconclusive = no clear call, values can overlap the other calls; inactive = above about -39%
#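 After 16 h attachment at 37C, HFF cells received test compound and HCMV-luciferase (1 PFU/cell); reporter luminescence read 72 h later, data normalized against buffer-only and known inhibitor Salinomycin.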
# LASV entry inh = blocks Lassa virus binding to or entry into cells. Lassa virus pseudotype entry inhibition, cell reporter. Potency, µM (series often up to 37.9 µM), for inactives: top-dose activity change, negative = inhibition, hits mostly inhibitors. hit rate 1.2% among 300,000. AID 540256; calls by dose curve; tested in HEK293 cells; also: potency is read from the fitted curve at half-maximal effect; nearly all actives have a fitted effect of over 50% in size
# An asterisk follows results filed as active; ? = inconclusive; / = no result given; ! = not confirmed by another sample; [ ] = another dose, or the depositor's remark. Unless noted, calls follow the shape of the dose curve; as a rule, active = well fitted inhibition curve with a large enough effect; inconclusive = small, poorly fitted or top-dose-only effect, or another doubt; inactive = no such curve, though single readings can be large or run the other way. % is scaled to controls: 0 for no effect and ±100 for the full control effect.
SMILES,MARV entry inh,Pf growth 96h,Pf growth 48h,HCV inhibitor,HCMV inh,LASV entry inh
O=C(Nc1ccccc1)Nc1cccc(Cl)c1Cl,?,-33%,-19%,?,104,?
Cc1cccc(NC(=O)c2c(F)c(F)c(F)c(F)c2F)c1,0%[46.1 µM],?,/,?,-17,-2%
CCOC(=O)C1=C(C)Nc2ccccc2N/C1=N\S(=O)(=O)c1ccc(Cl)cc1,/,6%,-10%,8%,-35,/
CC(C)(C)c1nnc2sc(SCC(=O)c3ccc(Cl)cc3)nn2c1=O,-3%,0%,?,16%,/,-2%
Cc1ccccc1Nc1nc(N)nc(COC(=O)CC2CC3CCC2C3)n1 (stereo not drawn),14µM*,?,6%,4%,-26,?
O=C1N(Cc2ccccc2)c2ccc(Br)cc2[C@]12C[C@H](O)CO2,/,/,/,/,-12,/
CCOC(=O)c1cc(-c2ccc(C)cc2)n(CC(=O)Nc2ccc(OC)c(Cl)c2)c1C,-19%[46.1 µM],/,/,/,-91*,/
CCn1c2ccccc2c2cc(CNCc3ccc(OC)cc3OC)ccc21,/,-1%,?,13µM*,-30,/
Cc1cccc(N2C(=O)CS(=O)(=O)C23C(=O)N(Cc2c(F)cccc2Cl)c2ccccc23)c1 (stereo not drawn),/,/,/,/,-25,-19%[46.1 µM]
Cc1ccc2cc3cc(C(=O)N4CC(C)CC(C)C4)oc3nc2c1 (stereo not drawn),14%,/,?,13%,-24,5%
CCOC(=O)N/N=C1\C[C@@H](O)[C@@H](O)[C@@H]2[C@@H]3C(=O)N(Cc4ccc5c(c4)OCO5)C(=O)[C@@H]3CC[C@H]12,-2%[14.2 µM],/,/,/,/,/
COC(=O)c1cc2c(C)nn(-c3ccccc3)c2s1,21%,?,38%,6.3µM*,32,10%
Cc1nc2c(c(=O)c3ccccc3n2C)c(=O)n1C1CCCCCC1,?,38%,-4%,?,-17,15%
Cc1ccc(/C=C/c2onc(C)c2S(=O)(=O)N2CCC(C(=O)N3CCC(N(C)C(C)C)CC3)CC2)cc1,/,/,/,/,-101*,-29%[46.1 µM]
O=C(COc1ccc(Br)cc1CO)Nc1ccc(F)cc1,1%,-11%,-9%,?,-2,9%
COc1ccc(OCC(=O)Nc2ccc(OC)c(S(=O)(=O)N3CCCCC3)c2)cc1,?,7%,-6%,10µM*,-25,?
CCNc1nc(NC(C)C)nc(N(C#N)C(C)C(=O)N(C)C)n1 (stereo not drawn),6%,?,?,1%,-17,?
COc1cc(OC)c2c(-c3ccccc3)cc(=O)oc2c1C(CCN1CCCC1)c1ccc2c(c1)OCO2 (stereo not drawn),/,8.3µM*,?,44%[8.37 µM],-33,/
COc1ccc(CNC(=S)Nc2cccc(C)c2)cc1,?,-24%,/,-19%,-31,16%
Cc1cc(CN2CCC(n3nccc3NC(=O)c3ccccc3Cl)CC2)cc(C)c1O,/,9%,10µM*,-8%,?,/
CCCCN1C(=O)NC(c2cccc([N+](=O)[O-])c2)C(C(=O)OCC)=C1C (stereo not drawn),/,/,/,-9%,1,/
C=CCn1c(=O)c(C(=O)NC2CC2)c(O)c2cc(OC)c(OC)cc21,?,12µM*,5%,-12%,90,-4%[46.1 µM]
CN(C)c1ccc(/C=N/Nc2nc3ccccc3o2)cc1,?,45%,45%,10%,-16,5.6µM*
CCc1cc2c(=O)c(-c3ccc4c(c3)OCCO4)coc2c(CN2CCCCC2C)c1O (stereo not drawn),?,-4%,2.1µM*,6.3µM*,-62*,?
COc1ccc(-c2n[nH]c3c2CN(C(=O)c2ccc(OC)c(OC)c2)CC3)cc1,/,12µM*,?,-19%,-40,/
SMILES,MARV entry inh,Pf growth 96h,Pf growth 48h,HCV inhibitor,HCMV inh,LASV entry inh
O=C(NCc1cccnc1)c1ccc(COc2ccc3c(c2)CCC3)o1,23µM*,/,?,-19%,24,?
COc1ccccc1C(=O)NCCC(=O)N1CCN(S(=O)(=O)c2cccc(Cl)c2)CC1,/,?,?,-14%,0,/
CCCCn1cc(S(=O)(=O)c2ccc(OC)cc2)c(=O)c2cc(CC)ccc21,?,/,/,/,-26,-20%[46.1 µM]
Cc1oc(-c2ccccc2)nc1CNS(=O)(=O)c1ccc(Cl)cc1,/,/,/,/,9,?
COc1ccc(O)c(/C=N/NC(=S)Nc2cccnc2)c1,/,0.52µM*,?,?,0,/
CN1CCN(c2ccccc2NC(=O)c2ccc(-c3ccc(Cl)c(Cl)c3)o2)CC1,?,7%,1%,2%,5,?
C=CCNc1ccc2c(c1)OC[C@H](CC(C)C)NS2(=O)=O,/,/,/,/,-6,/
CCN1C(=O)[C@H]2[C@@H](c3ccc(C)cc3)N3C(=O)N(c4cccc(Cl)c4)C(=O)[C@@]3(Cc3ccc(Cl)cc3)[C@H]2C1=O,/,?,?,?,-16,/
O=C1NC(=O)N(Cc2ccc(F)cc2)C(=O)/C1=C\C=C\c1ccco1,/,-2%,-2%,?,-97*,/
C[N+](C)(C)CC(=O)N/N=C/c1c2ccccc2cc2ccccc12,/,6.6µM*,9.3µM*,?,36,/
COc1ccccc1NS(=O)(=O)c1cccc(NC(=O)c2ccc3ccccc3n2)c1,?,?,-4%,?,-79*,?
CC(C)(C)NC(=O)C(c1cccs1)N(Cc1cccs1)C(=O)c1ccc(CN2CCOCC2)o1 (stereo not drawn),-7%[46.1 µM],-16%,-19%,7%,?,-8%
Cc1c(C#N)c(N)nc2c3c(sc12)NC(=O)CC3c1ccc(Cl)cc1 (stereo not drawn),?,-13%,?,22µM*,-81*,?
COc1ccc(-c2ccc(C(=O)Nc3ccc(Cl)cc3)c3occc23)c(C)c1,/,/,/,/,17,/
CC1(C)N=C(N)N=C(N)N1c1ccc(OCCCOc2ccccc2)c(Cl)c1,/,0.023µM*,0.026µM*,?,-100*,/
CC1(C(=O)NCC2CC2)Cc2c(-c3ccccc3)ccnc2O1 (stereo not drawn),/,/,/,/,-32,/
COc1cccc(C=NN(C)c2c([N+](=O)[O-])cc(C(F)(F)F)cc2[N+](=O)[O-])c1O,/,/,/,/,-24,/
O=C(Nc1ccc(Cc2ccc(NC(=O)C3CC3)c(O)c2)cc1O)C1CC1,-14%,10µM*,4%,-10%,13,?
CCC(C)(C)NC(=O)C(c1cccc(OC)c1OC)N(Cc1ccc(OC)cc1)C(=O)CCC(=O)Nc1cc(C)on1 (stereo not drawn),?,9%,8.3µM*,-10%,-2,-14%[46.1 µM]
COCCCN1C(=O)c2[nH]nc(-c3ccccc3O)c2C1c1ccc(OCc2ccccc2)cc1 (stereo not drawn),?,/,/,/,-96*,?
Cc1ccc(C)c(S(=O)(=O)N2CCN(C(=O)[C@@H]3CCCN3C(=O)c3cccs3)CC2)c1,4%,-1%,?,?,0,0%
Cc1ccc(Oc2ccc(OCC(=O)NC(CC(C)C)C(=O)O)cc2)cc1 (stereo not drawn),?,25%,-16%,13%,-65*,0%
c1ccc(-c2ccc(C3=Nn4c(nnc4-c4cccs4)SC3)cc2)cc1,-7%[46.1 µM],13µM*,9.3µM*,?,64,-24%
Oc1ccc(C[C@@H]2CNCCN2CCc2cc(C(F)(F)F)cc(C(F)(F)F)c2)cc1,/,?,8.3µM*,?,12,/
